Results published in PubChem BioAssay (NCI).
Compounds without any hit were thinned out: in the full panel of roughly 79,000, 15% have a hit. Active and inactive are the calls of the source. No stated cut-off is given here; in the data, active means growth inhibition above about 70%; inactive means the rest.

Tests used:
[1] = NCI Yeast Anticancer Drug Screen. Data for the rad50 strain (AID 155);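 further: 0% = growth of vehicle-only cultures of the same strain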; conditions: S. cerevisiae rad50 strain growth inhibition, stronger effect = higher value; at 50.0 µM unless noted
Summary of the method: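 Growth of the mutant yeast was measured after compound exposure and referenced to vehicle-treated cultures.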

[2] = NCI Yeast Anticancer Drug Screen. Data for the mec2-1 strain (AID 157); conditions: S. cerevisiae mec2-1 strain, stronger effect = higher value; at 50.0 µM unless noted
Summary of the method: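 Strain: mec2-1 (DNA repair/cell cycle alteration). Compound exposure, then growth measured; inhibition expressed relative to vehicle.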

[3] = NCI Yeast Anticancer Drug Screen. Data for the sgs1 mgt1 strain (AID 161);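 further: 0% = growth of cultures given vehicle only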; conditions: S. cerevisiae sgs1 mgt1 strain, stronger effect = higher value; at 50.0 µM unless noted
Summary of the method: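 Inhibition of yeast growth, normalised to vehicle-treated controls, is reported for a strain bearing genetic alterations in DNA damage repair.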

[4] = NCI Yeast Anticancer Drug Screen. Data for the cln2 rad14 strain (AID 165);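 further: 0% = growth equal to vehicle treated cultures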; conditions: S. cerevisiae cln2 rad14 strain, stronger effect = higher value; at 50.0 µM unless noted
Summary of the method: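 Compounds are applied to the cln2 rad14 yeast strain, and growth is then compared with that of vehicle-treated cultures to give inhibition.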

[5] = NCI Yeast Anticancer Drug Screen. Data for the bub3 strain (AID 167); conditions: S. cerevisiae bub3 mutant strain, stronger effect = higher value; at 50.0 µM unless noted
Summary of the method: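 Whole-cell yeast assay. The mutant strain was incubated with compounds, and growth inhibition was determined by comparison with vehicle-treated cells.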

[6] = NCI Yeast Anticancer Drug Screen. Data for the mlh1 rad18 strain (AID 175); conditions: S. cerevisiae mlh1 rad18 strain growth inhibition, stronger effect = higher value; at 50.0 µM unless noted
Summary of the method: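 Read-out is yeast growth inhibition, calculated against vehicle-only controls. The compound was applied to a strain engineered with DNA damage repair alterations.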

Measured: growth inhibition

NC(=O)C1(N2CCCC2)CCN(Cc2ccccc2)CC1
inactive: [1] -9.2% | [2] -18.9% | [3] -17.6% | [4] -1.6% | [5] -10.6% | [6] -15.8%

CN(/N=C/c1cccs1)c1ccc(Cl)cc1[N+](=O)[O-]
inactive: [1] -29.4% | [2] -8.95% | [3] -13.8% | [4] 0.95% | [5] -7.45% | [6] -1%

Cc1cc[n+](CCC(N)=O)cc1
inactive: [1] -10.8% | [2] -30.8% | [3] -3% | [4] 1.85% | [5] -16.9% | [6] -19.9%

Cc1ccc([N+](=O)[O-])cc1N1C(=O)c2ccccc2C1=O
inactive: [1] 14.5% | [2] -13.6% | [3] 12.6% | [4] 8.2% | [5] 13.6% | [6] 13.2%

COc1ccc(C2c3cc(OC)c(OC)cc3C(Cc3ccc([N+](=O)[O-])cc3)C2c2ccc([N+](=O)[O-])cc2)cc1OC (configuration not stated)
inactive: [1] 10.7% | [2] 19.8% | [3] -4.15% | [4] 16.1% | [5] 23.2% | [6] 6.55%

CCCCOC(=O)/C=C/C(=O)OCCCC
inactive: [1] -34.6% | [2] 9.6% | [3] 8.85% | [4] 4% | [5] -0.45% | [6] 43.9%

CCCCCCCCC(=O)NCCOC
inactive: [1] 10.9% | [2] 2.8% | [3] 5.8% | [4] -20.8% | [5] -2.95% | [6] 10.6%

CCCCCCSC(=O)NC(C)=O
inactive: [1] -10.3% | [2] -0.95% | [3] 1.4% | [4] -86% | [5] -18.9% | [6] 0%

CCOC(=O)c1c(SCc2ccccc2)nc2c3ccccc3ccn12
inactive: [1] -18.2% | [2] -18.6% | [3] -29.9% | [4] -1.15% | [5] -20.9% | [6] -57.5%

COc1ccc(-n2cnc3c2NC(C)(C)N=C3C(N)=O)c(OC)c1
inactive: [1] -17.8% | [2] -30.1% | [3] -36.1% | [4] 24.9% | [5] -10.2% | [6] -23.2%

COc1cc(Br)c(CC(NC=O)c2ccc(OC)c(OC)c2OC)cc1OC (configuration not stated)
inactive: [1] 0.4% | [2] -0.1% | [3] -6.95% | [4] -7.8% | [5] -1.5% | [6] 23.9%

COc1ccc(NC2Oc3cc4c(cc3C(c3cc(OC)c(O)c(OC)c3)C2C)OCO4)cc1 (configuration not stated)
inactive: [1] 5.1% | [2] 0.1% | [3] -6.15% | [4] 2.65% | [5] 6.6% | [6] 4.8%

c1ccc(C2c3ccccc3CN2c2ccccc2)cc1 (configuration not stated)
inactive: [1] 25.4% | [2] 6.2% | [3] 11.4% | [4] 9.4% | [5] 23.1% | [6] 2.35%

Cc1cc2ccccc2n1/C=C/C1=[N+](C)c2ccccc2C1(C)C
inactive: [1] 10.3% | [2] 6.25% | [3] 10.5% | [4] -38.9% | [5] 8.1% | [6] 25.9%

COC(NC(=O)Nc1ccccc1C)(C(F)(F)F)C(F)(F)F
inactive: [1] -12.3% | [2] -22.4% | [3] -34.4% | [4] 2.8% | [5] -24.4% | [6] -12.8%

C=C1C(=O)OC2CC1C(OC(C)=O)CC1(C)OC1CCC1(C)OC1CCC2(C)O (configuration not stated)
inactive: [1] -4.4% | [2] -0.1% | [3] 1.05% | [4] -2.7% | [5] -9.55% | [6] -3.4%

COc1cc2c(cc1OC)C1CC3(CCN1CC2)CC(=O)NC3=O (configuration not stated)
inactive: [1] -8.65% | [2] -5.5% | [3] -4.75% | [4] -78.8% | [5] -11.9% | [6] 1.35%

COc1ccc2oc(=N)c(C(=O)Nc3ccccc3)cc2c1
inactive: [1] 24.2% | [2] 20.1% | [3] -10.5% | [4] 4.9% | [5] -4.85% | [6] -38.4%

C/C(CCc1ccccc1)=N\NC(N)=S
inactive: [1] 7.1% | [2] 0.95% | [3] 9.55% | [4] -35.1% | [5] -5.5% | [6] 10.3%

CC1(C)CCC2=C(O1)C(=O)c1ccccc1C2=O
inactive: [1] 13.8% | [2] -3.45% | [3] 29.6% | [4] 3.35% | [5] 35.8% | [6] 18%

CC1(C)OC(CCl)C2OC(C)(C)OC(CCl)C2O1 (configuration not stated)
inactive: [1] 11.1% | [2] 9.3% | [3] -7.35% | [4] 3.85% | [5] -4.95% | [6] 2.75%

C=CCOC(=O)CC(=C)C(=O)O
inactive: [1] 18.9% | [2] 31% | [3] 15.8% | [4] -24.8% | [5] 6.2% | [6] 7.55%

CC(C)CCOB(OCCC(C)C)OCCC(C)C
inactive: [1] -25.9% | [2] -40.1% | [3] -6.6% | [4] 2.45% | [5] -26.6% | [6] -23.2%

COc1cc(CC(=O)O)ccc1OC(C)=O
inactive: [1] 4.15% | [2] 2.65% | [3] -16.8% | [4] -25.1% | [5] 1.25% | [6] -5.75%

CCc1ccc(NN=Nc2ccccc2C#N)cc1
inactive: [1] 8.1% | [2] 15.8% | [3] 16.2% | [4] -12.7% | [5] -1.65% | [6] 16.8%

CC1(C)C2(Cl)C(Cl)=C(Cl)C13C(Cl)(c1ccc([N+](=O)[O-])cc1C1(Cl)C(Cl)(Cl)C4(Cl)C(Cl)=C(Cl)C13C4(C)C)C2(Cl)Cl (configuration not stated)
inactive: [1] 0.55% | [2] -10.1% | [3] -27.9% | [4] -7.6% | [5] -2.5% | [6] 13%

CC1=C(C(=O)Nc2ccccc2)C(c2ccccc2Cl)C(C(=O)Nc2ccccc2)=C(C)N1
inactive: [1] 14.8% | [2] -0.35% | [3] -6.25% | [4] 14.4% | [5] -11.7% | [6] 6.65%

Cc1ccc(S(=O)(=O)NN=C2C3C=CC2CC3)cc1
inactive: [1] 11.8% | [2] -2.3% | [3] 2.55% | [4] 6.25% | [5] 2.7% | [6] 4.75%

C/C(=C\C(=O)c1ccc(Sc2ccccc2)cc1)c1ccc(Sc2ccccc2)cc1
inactive: [1] 25.1% | [2] -4.85% | [3] 6.15% | [4] -17.6% | [5] 24.1% | [6] 21.2%

COc1ccc2c(c1)c(C)cc[n+]2C
inactive: [1] -3.3% | [2] 8.5% | [3] -5.9% | [4] -9.65% | [5] -3.05% | [6] -19.3%

COc1ccc2c(c1)[n+](=O)c(C(=O)C/C(=N/NC(=O)c1ccccc1O)C(=O)Nc1ccc(Cl)c(C(F)(F)F)c1)c(C)n2[O-]
inactive: [1] 25.1% | [2] 9.4% | [3] 14.5% | [4] 8.75% | [5] 34.2% | [6] 1.35%

COc1cc(C(=O)NNC(=O)c2ccc(Cl)c(Cl)c2)cc(OC)c1OC
inactive: [1] 24.4% | [2] 33.9% | [3] 20.5% | [4] 18.4% | [5] 33.3% | [6] 34.9%

CNC(=O)N(CCCCC(NC(C)=O)C(=O)NCc1ccccc1)Cc1ccccc1 (configuration not stated)
inactive: [1] -12.3% | [2] -23.2% | [3] -15.8% | [4] -12.4% | [5] -7.1% | [6] -12.8%

C=C(Br)CN(C#N)CC(=C)Br
inactive: [1] -24.4% | [2] -18.1% | [3] 13.8% | [4] -4.25% | [5] -10.5% | [6] -56.9%

CC(O)C(=O)N(CCO)c1ccccc1 (configuration not stated)
inactive: [1] 13.4% | [2] 1.2% | [3] -5.5% | [4] 3.25% | [5] 2.2% | [6] -21.4%

CNc1ccc(C=C2C=CC=C2)cc1
inactive: [1] 41.2% | [2] 1.7% | [3] 48.7% | [4] 5.2% | [5] 7.4% | [6] 55.7%

COC(=O)C1(C(C)C(=O)c2ccccc2)NC(=S)NC(=O)C1C#N (configuration not stated)
inactive: [1] -6.1% | [2] -16.7% | [3] -35.2% | [4] -11.8% | [5] -14.4% | [6] -25.8%
